SMILES strings stand for the structures. About 920 (58%) of roughly 1,600 compounds were called active.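 The calls were made as follows: active = inhibition above the primary screen's cutoff, the mean inhibition of all screened compounds plus 3 SD (cut at about 13% in these data); inactive = the rest.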 So high a share suggests a set chosen from earlier hits. Not all results are given here.

By inhibition is commonly meant the relative decrease from the control value, in per cent.

The target of this test is Galanin receptor type 3 (Homo sapiens) (UniProt O60755). The test is described as follows: blockers of human galanin receptor 3 – cell-based, fluorescence, triplicate, confirmation (AID 652245).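 Also: 0% = forskolin plus galanin and 100% = forskolin alone with DMSO.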 The conditions noted are these: HEK293 GalR3 CNG cAMP biosensor, membrane potential fluorescence; at 3 µM; hits give high values.
Galanin receptor type 3 (Homo sapiens), sequence (O60755 1-299 limits assumed): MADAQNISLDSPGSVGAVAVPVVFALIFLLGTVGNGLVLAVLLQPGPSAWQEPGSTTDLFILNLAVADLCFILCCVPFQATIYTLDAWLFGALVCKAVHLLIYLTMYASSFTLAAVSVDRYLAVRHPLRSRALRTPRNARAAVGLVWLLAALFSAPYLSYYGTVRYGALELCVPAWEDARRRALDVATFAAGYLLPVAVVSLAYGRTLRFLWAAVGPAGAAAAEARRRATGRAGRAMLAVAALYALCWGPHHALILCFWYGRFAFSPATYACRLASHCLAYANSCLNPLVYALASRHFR
Turning to `CCCCCCCCCCCCn1ccc(=N)cc1`, the inhibition was 92.6% (active).

Regarding `COc1ccc(-n2c(-c3ccccc3)nc3ccccc3c2=O)cc1`, the inhibition was 7.55% (inactive). The same measure for `COC(=O)C1=C(c2cc3ccccc3s2)C[C@@H]2CC[C@H]1N2C(=O)NCc1cccc2ccccc12`: -2.45% (inactive).

The values above are taken from PubChem BioAssay AID652245 (The Scripps Research Institute Molecular Screening Center, 2013).
